# Results as given in the supplement of paper PMC4022240.
# ± gives the standard deviation.
# T1: HaloTag-ATRX ADD domain (163-292)
# T1 chain: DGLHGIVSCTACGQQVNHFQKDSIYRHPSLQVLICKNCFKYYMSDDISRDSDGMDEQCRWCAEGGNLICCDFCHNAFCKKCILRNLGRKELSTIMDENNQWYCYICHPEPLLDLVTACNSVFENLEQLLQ
# How the values were obtained:
# Experiment in all cases: peptide microarray binding signal (635 nm), min-max normalized on array (fraction of array maximum); higher = stronger binding
# [1] = target: T1, HaloTag-ATRX ADD domain (163-292)
# Summary of the method: (§1)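 Within each library, mean intensities of triplicate spots were min-max scaled to give the binding signal. The spots were histone 13-mer peptide–cellulose conjugates on nitrocellulose with a Cy3 tracer, blocked overnight at 4°C. They were then probed for 1 h at 4°C using biotin-labelled HaloTag reader fusions (10 nM to 1 μM) with streptavidin-Alexa Fluor 647 or rabbit histone antibodies (1:10,000 to 1:2,000) with anti-rabbit Alexa 647, and scanned at 635 nm for signal and 532 nm for misprints on an Axon GenePix 4000B.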
# [2] = target: HaloTag-ING2 PHD (mouse Ing2 200-280)
# Summary of the method: as §1
# [3] = target: anti-H3K4me3 antibody ab8580
# Summary of the method: as §1
# [4] = target: anti-H3K9me3 antibody ab8898
# Summary of the method: as §1
# [5] = peptide region: H3 50-62, peptide modifications: H3K56me3 H3S57ph, binder concentration: 1:2,000 dilution
# [6] = peptide region: H3 50-62, peptide modifications: H3K56me3 H3S57ph, binder concentration: 1:10,000 dilution
# [7] = peptide region: H3 73-85, peptide modifications: H3K79me1, binder concentration: 1:2,000 dilution
# [8] = peptide region: H3 73-85, peptide modifications: H3K79me1, binder concentration: 1:10,000 dilution
# [9] = peptide region: H3 50-62, peptide modifications: H3S57ph, binder concentration: 1:2,000 dilution
# [10] = peptide region: H3 50-62, peptide modifications: H3S57ph, binder concentration: 1:10,000 dilution
# [11] = peptide region: H3 73-85, peptide modifications: H3K79me2, binder concentration: 1:2,000 dilution
# [12] = peptide region: H3 73-85, peptide modifications: H3K79me2, binder concentration: 1:10,000 dilution
# [13] = peptide region: H3 50-62, peptide modifications: H3K56me3 H3T58ph, binder concentration: 1:2,000 dilution
# [14] = peptide region: H3 50-62, peptide modifications: H3K56me3 H3T58ph, binder concentration: 1:10,000 dilution
# [15] = peptide region: H3 50-62, peptide modifications: H3K56me3, binder concentration: 1:2,000 dilution
# [16] = peptide region: H3 50-62, peptide modifications: H3K56me3, binder concentration: 1:10,000 dilution
# [17] = peptide region: H3 50-62, peptide modifications: H3K56me2 H3S57ph, binder concentration: 1:2,000 dilution
# [18] = peptide region: H3 50-62, peptide modifications: H3K56me2 H3S57ph, binder concentration: 1:10,000 dilution
# [19] = peptide region: H3 50-62, binder concentration: 1:2,000 dilution
# [20] = peptide region: H3 50-62, binder concentration: 1:10,000 dilution
# [21] = peptide region: H3 73-85, peptide modifications: H3K79ac H3T80ph, binder concentration: 1:2,000 dilution
# [22] = peptide region: H3 73-85, peptide modifications: H3K79ac H3T80ph, binder concentration: 1:10,000 dilution
# [23] = peptide region: H3 50-62, peptide modifications: H3K56me2 H3T58ph, binder concentration: 1:2,000 dilution
# [24] = peptide region: H3 50-62, peptide modifications: H3K56me2 H3T58ph, binder concentration: 1:10,000 dilution
binder,measurement,setting,value
EIRRYQKSTELLI [H3 50-62 E I R R Y Q Kme3 Sph T E L L I],peptide microarray binding signal,"[1]; peptide region: H3 50-62, peptide modifications: H3K56me3 H3S57ph, binder concentration: 50 nM",0.00122 ± 2.2e-05
same,peptide microarray binding signal,"[1]; peptide region: H3 50-62, peptide modifications: H3K56me3 H3S57ph, binder concentration: 500 nM",0.00224 ± 0.0003
same,peptide microarray binding signal,"[2]; peptide region: H3 50-62, peptide modifications: H3K56me3 H3S57ph, binder concentration: 10 nM",0.00251 ± 0.0001
same,peptide microarray binding signal,"[2]; peptide region: H3 50-62, peptide modifications: H3K56me3 H3S57ph, binder concentration: 100 nM",0.00142 ± 0.00012
same,peptide microarray binding signal,[3]; [5],0.00238 ± 0.00081
same,peptide microarray binding signal,[3]; [6],0.00177 ± 5e-05
same,peptide microarray binding signal,[4]; [5],0.0141 ± 0.011
same,peptide microarray binding signal,[4]; [6],0.0094 ± 0.0038
EIAQDFKTDLRFQ [H3 73-85 E I A Q D F Kme T D L R F Q],peptide microarray binding signal,"[1]; peptide region: H3 73-85, peptide modifications: H3K79me1, binder concentration: 50 nM",0.00649 ± 0.00015
same,peptide microarray binding signal,"[1]; peptide region: H3 73-85, peptide modifications: H3K79me1, binder concentration: 500 nM",0.02 ± 0.0022
same,peptide microarray binding signal,"[2]; peptide region: H3 73-85, peptide modifications: H3K79me1, binder concentration: 10 nM",0.0116 ± 0.0014
same,peptide microarray binding signal,"[2]; peptide region: H3 73-85, peptide modifications: H3K79me1, binder concentration: 100 nM",0.00475 ± 0.00052
same,peptide microarray binding signal,[3]; [7],0.00198 ± 0.00026
same,peptide microarray binding signal,[3]; [8],0.00234 ± 9.2e-05
same,peptide microarray binding signal,[4]; [7],0.0079 ± 0.00033
same,peptide microarray binding signal,[4]; [8],0.00357 ± 0.00023
EIRRYQKSTELLI [H3 50-62 E I R R Y Q K Sph T E L L I],peptide microarray binding signal,"[1]; peptide region: H3 50-62, peptide modifications: H3S57ph, binder concentration: 50 nM",0.000878 ± 5.7e-05
same,peptide microarray binding signal,"[1]; peptide region: H3 50-62, peptide modifications: H3S57ph, binder concentration: 500 nM",0.00167 ± 0.00017
same,peptide microarray binding signal,"[2]; peptide region: H3 50-62, peptide modifications: H3S57ph, binder concentration: 10 nM",0.00179 ± 2.8e-05
same,peptide microarray binding signal,"[2]; peptide region: H3 50-62, peptide modifications: H3S57ph, binder concentration: 100 nM",0.00085 ± 3.4e-05
same,peptide microarray binding signal,[3]; [9],0.000132 ± 5.8e-06
same,peptide microarray binding signal,[3]; [10],0.000228 ± 4.4e-06
same,peptide microarray binding signal,[4]; [9],0.000755 ± 0.00012
same,peptide microarray binding signal,[4]; [10],0.000461 ± 8.7e-06
EIAQDFKTDLRFQ [H3 73-85 E I A Q D F Kme2 T D L R F Q],peptide microarray binding signal,"[1]; peptide region: H3 73-85, peptide modifications: H3K79me2, binder concentration: 50 nM",0.002539 ± 2.2e-05
same,peptide microarray binding signal,"[1]; peptide region: H3 73-85, peptide modifications: H3K79me2, binder concentration: 500 nM",0.00633 ± 0.00033
same,peptide microarray binding signal,"[2]; peptide region: H3 73-85, peptide modifications: H3K79me2, binder concentration: 10 nM",0.00281 ± 3.1e-05
same,peptide microarray binding signal,"[2]; peptide region: H3 73-85, peptide modifications: H3K79me2, binder concentration: 100 nM",0.00376 ± 0.00014
same,peptide microarray binding signal,[3]; [11],0.00106 ± 6.2e-05
same,peptide microarray binding signal,[3]; [12],0.00097 ± 2e-05
same,peptide microarray binding signal,[4]; [11],0.0117 ± 0.004
same,peptide microarray binding signal,[4]; [12],0.00709 ± 0.00024
EIRRYQKSTELLI [H3 50-62 E I R R Y Q Kme3 S Tph E L L I],peptide microarray binding signal,"[1]; peptide region: H3 50-62, peptide modifications: H3K56me3 H3T58ph, binder concentration: 50 nM",0.0015 ± 4e-05
same,peptide microarray binding signal,"[1]; peptide region: H3 50-62, peptide modifications: H3K56me3 H3T58ph, binder concentration: 500 nM",0.00129 ± 3.6e-05
same,peptide microarray binding signal,"[2]; peptide region: H3 50-62, peptide modifications: H3K56me3 H3T58ph, binder concentration: 10 nM",0.00281 ± 8.3e-05
same,peptide microarray binding signal,"[2]; peptide region: H3 50-62, peptide modifications: H3K56me3 H3T58ph, binder concentration: 100 nM",0.0017 ± 4.6e-05
same,peptide microarray binding signal,[3]; [13],0.00109 ± 3.3e-05
same,peptide microarray binding signal,[3]; [14],0.000799 ± 2.2e-05
same,peptide microarray binding signal,[4]; [13],0.00261 ± 0.0003
same,peptide microarray binding signal,[4]; [14],0.001211 ± 1.2e-05
EIRRYQKSTELLI [H3 50-62 E I R R Y Q Kme3 S T E L L I],peptide microarray binding signal,"[1]; peptide region: H3 50-62, peptide modifications: H3K56me3, binder concentration: 50 nM",0.00232 ± 0.0002
same,peptide microarray binding signal,"[1]; peptide region: H3 50-62, peptide modifications: H3K56me3, binder concentration: 500 nM",0.0019 ± 6e-05
same,peptide microarray binding signal,"[2]; peptide region: H3 50-62, peptide modifications: H3K56me3, binder concentration: 10 nM",0.00233 ± 2.7e-05
same,peptide microarray binding signal,"[2]; peptide region: H3 50-62, peptide modifications: H3K56me3, binder concentration: 100 nM",0.002268 ± 2.2e-05
same,peptide microarray binding signal,[3]; [15],0.00259 ± 0.0002
same,peptide microarray binding signal,[3]; [16],0.00108 ± 3.8e-05
same,peptide microarray binding signal,[4]; [15],0.0209 ± 0.0092
same,peptide microarray binding signal,[4]; [16],0.00986 ± 0.0031
EIRRYQKSTELLI [H3 50-62 E I R R Y Q Kme2 Sph T E L L I],peptide microarray binding signal,"[1]; peptide region: H3 50-62, peptide modifications: H3K56me2 H3S57ph, binder concentration: 50 nM",0.00113 ± 1.5e-05
same,peptide microarray binding signal,"[1]; peptide region: H3 50-62, peptide modifications: H3K56me2 H3S57ph, binder concentration: 500 nM",0.00124 ± 2.3e-05
same,peptide microarray binding signal,"[2]; peptide region: H3 50-62, peptide modifications: H3K56me2 H3S57ph, binder concentration: 10 nM",0.00269 ± 0.00012
same,peptide microarray binding signal,"[2]; peptide region: H3 50-62, peptide modifications: H3K56me2 H3S57ph, binder concentration: 100 nM",0.00128 ± 1.3e-05
same,peptide microarray binding signal,[3]; [17],0.000378 ± 3.9e-06
same,peptide microarray binding signal,[3]; [18],0.000342 ± 3.8e-06
same,peptide microarray binding signal,[4]; [17],0.000725 ± 3.3e-05
same,peptide microarray binding signal,[4]; [18],0.000634 ± 1.2e-05
EIRRYQKSTELLI [H3 50-62 E I R R Y Q K S T E L L I],peptide microarray binding signal,"[1]; peptide region: H3 50-62, binder concentration: 50 nM",0.00599 ± 0.00033
same,peptide microarray binding signal,"[1]; peptide region: H3 50-62, binder concentration: 500 nM",0.0144 ± 0.00044
same,peptide microarray binding signal,"[2]; peptide region: H3 50-62, binder concentration: 10 nM",0.00859 ± 0.00029
same,peptide microarray binding signal,"[2]; peptide region: H3 50-62, binder concentration: 100 nM",0.00149 ± 5.6e-05
same,peptide microarray binding signal,[3]; [19],0.00017 ± 3.2e-06
same,peptide microarray binding signal,[3]; [20],0.00514 ± 0.0014
same,peptide microarray binding signal,[4]; [19],0.00299 ± 0.00025
same,peptide microarray binding signal,[4]; [20],0.00288 ± 7.4e-05
EIAQDFKTDLRFQ [H3 73-85 E I A Q D F Kac Tph D L R F Q],peptide microarray binding signal,"[1]; peptide region: H3 73-85, peptide modifications: H3K79ac H3T80ph, binder concentration: 50 nM",0.000721 ± 1.1e-05
same,peptide microarray binding signal,"[1]; peptide region: H3 73-85, peptide modifications: H3K79ac H3T80ph, binder concentration: 500 nM",0.00171 ± 4.6e-05
same,peptide microarray binding signal,"[2]; peptide region: H3 73-85, peptide modifications: H3K79ac H3T80ph, binder concentration: 10 nM",0.00221 ± 4.4e-05
same,peptide microarray binding signal,"[2]; peptide region: H3 73-85, peptide modifications: H3K79ac H3T80ph, binder concentration: 100 nM",0.000638 ± 7.1e-06
same,peptide microarray binding signal,[3]; [21],0.000491 ± 2.4e-05
same,peptide microarray binding signal,[3]; [22],0.000628 ± 1.8e-05
same,peptide microarray binding signal,[4]; [21],0.000951 ± 3.6e-05
same,peptide microarray binding signal,[4]; [22],0.000865 ± 1.8e-05
EIRRYQKSTELLI [H3 50-62 E I R R Y Q Kme2 S Tph E L L I],peptide microarray binding signal,"[1]; peptide region: H3 50-62, peptide modifications: H3K56me2 H3T58ph, binder concentration: 50 nM",0.00116 ± 2.9e-05
same,peptide microarray binding signal,"[1]; peptide region: H3 50-62, peptide modifications: H3K56me2 H3T58ph, binder concentration: 500 nM",0.00181 ± 4.2e-05
same,peptide microarray binding signal,"[2]; peptide region: H3 50-62, peptide modifications: H3K56me2 H3T58ph, binder concentration: 10 nM",0.00286 ± 0.00011
same,peptide microarray binding signal,"[2]; peptide region: H3 50-62, peptide modifications: H3K56me2 H3T58ph, binder concentration: 100 nM",0.000992 ± 1.1e-05
same,peptide microarray binding signal,[3]; [23],0.000415 ± 1.5e-05
same,peptide microarray binding signal,[3]; [24],0.000456 ± 4.9e-06
same,peptide microarray binding signal,[4]; [23],0.00199 ± 0.00011
same,peptide microarray binding signal,[4]; [24],0.000923 ± 1.9e-05
